The nature of experiment [1]: qHTS for Inhibitors of Plasmodium falciparum (DD2) proliferation (AID 504314).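 Further: parasite DNA measured by SYBR Green fluorescence after red cell lysis; plate controls were DMSO vehicle for no effect and artemisinin wells for full effect.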 A digest of the protocol:
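Fluorescence read-out (ex 485/em 535 nm) of SYBR Green-stained parasite DNA quantifies intraerythrocytic growth. Cultures at 0.3% parasitemia and 2.5% hematocrit were treated for 72 h; data normalized to DMSO and 0.29 uM artemisinin wells.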
A general note: qHTS replaces the single test concentration by a dilution series.

A short description of experiment [2]: qHTS for Inhibitors of Plasmodium falciparum (GB4) proliferation (AID 504315).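 Further: 0% = DMSO vehicle and -100% = 0.29 µM artemisinin control; nearly all actives have a fitted effect of over 50% in size.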 A digest of the protocol:
(§1)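 Erythrocytes infected with P. falciparum line (0.3% parasitemia, 2.5% hematocrit final) incubated with compounds 72 h at 37 °C, 5% CO2; SYBR Green lysis buffer added, fluorescence read next day. Normalized to 0.29 uM artemisinin and DMSO.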

Experiment [3] is described as follows: qHTS for Inhibitors of Plasmodium falciparum (7G8) proliferation (AID 504316). Further: nearly all actives have a fitted effect of over 65% in size. Further: potency means the concentration at half of the fitted maximal effect.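 On activity change, negative = inhibition: series mostly up to about 6.7 µM; 0% = DMSO vehicle and -100% = 0.29 µM artemisinin full kill.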 An outline of the steps:
as §1

Experiment [4] in a line: qHTS for Inhibitors of Plasmodium falciparum (HB3) proliferation (AID 504318).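 Further: 0% = DMSO vehicle and -100% = artemisinin control; nearly all actives have a fitted effect of over 60% in size.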 An outline of the steps: as §1
Experiment [5] is described as follows: qHTS for Inhibitors of Plasmodium falciparum (CP250) proliferation (AID 504320).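 Further: plate controls were DMSO vehicle for no effect and 0.29 µM artemisinin control for full effect.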 A digest of the protocol: as §1
In experiment [6] the target is Atrial natriuretic peptide receptor 1 (Homo sapiens) (UniProt P16066). The experiment is described as follows: Natriuretic polypeptide receptor (hNpr1) antagonism - Pilot CMLD screen (AID 1347052; calls by dose curve;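 further: HEK293 cells with hNpr1 stimulated by hNppA peptide at 0.1 nM; cGMP level read as GloSensor luciferase luminescence after agonist stimulation; series mostly up to about 9.2 µM; on the % scale 0 is the no-effect control and ±100 the full control effect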).
Experiment [7] concerns the target Cytochrome P450 2C19 (Homo sapiens) (UniProt P33261). As to the kind of experiment: qHTS Assay for Inhibitors and Substrates of Cytochrome P450 2C19 (AID 899). Further: nearly all actives have a fitted effect of over 60% in size. Further: potency means the concentration at half of the fitted maximal effect. On activity, negative = inhibition: on the % scale 0 is the no-effect control and ±100 the full control effect. An outline of the steps: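 5nM enzyme + 10uM Luciferin-H EGE (=KM), 50mM KPO4; cpd pin-transferred, 10 min 37C; NADPH regen, 60 min 37C; stopped w/ luciferin detection reagent, 20 min; luminescence. Normalized to 57uM ketoconazole (AC100).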

A short description of experiment [8]: qHTS Assay for Identification of Small Molecule Agonists for Hypoxia Response Element Signaling Pathway (AID 914; active means well fitted activation curve with a large enough effect in the signal ratio, with a control signal flat, not every such curve was filed as active; the % refers to the signal ratio; further: % of control where 0% means no effect). The note with it: ME-180 (cervical carcinoma) HRE-bla reporter, beta-lactamase ratio, CoCl2, 17 h; stronger effect = higher value. A digest of the protocol: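 Cells were plated overnight, pin-dosed with compound in a titration series, co-stimulated with EC50 CoCl2 and incubated 17 hours at 37 degrees Celsius. CCF4 substrate was then loaded, and AC50 values came from the 460nm/530nm ratio.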

The target of experiment [9] is Cytochrome P450 2C9 (Homo sapiens) (UniProt P11712). As to the kind of experiment: qHTS Assay for Inhibitors and Substrates of Cytochrome P450 2C9 (AID 883). Further: nearly all actives have a fitted effect of over 60% in size. Further: potency means the concentration at half of the fitted maximal effect. On activity change, negative = inhibition: on the % scale 0 is the no-effect control and ±100 the full control effect. A digest of the protocol:
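Inhibition of CYP2C9 is scored as loss of luminescence, with 57uM sulphaphenazole defining 100% inhibition. Substrate Luciferin-H is used at 100uM, equal to its KM; enzyme at 10nM in 25mM KPO4, 60 min at 37C with NADPH regeneration.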

The target of experiment [10] is Cytochrome P450 3A4 (Homo sapiens) (UniProt P08684). The experiment is described as follows: qHTS Assay for Inhibitors and Substrates of Cytochrome P450 3A4 (AID 884). Further: nearly all actives have a fitted effect of over 50% in size. Further: potency means the concentration at half of the fitted maximal effect. On activity change, negative = inhibition: series mostly up to about 57 µM; on the % scale 0 is the no-effect control and ±100 the full control effect. A digest of the protocol:
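20 nM human CYP3A4 with 25 uM Luciferin-PPXE (at KM) in 200 mM KPO4, preincubated 10 min with compound; NADPH regeneration started a 60 min RT reaction. Luciferin detected by luminescence, normalized to 57 uM ketoconazole as full inhibition.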

In experiment [11] the target is Cytochrome P450 2D6 (Homo sapiens) (UniProt P10635). The experiment is described as follows: qHTS Assay for Inhibitors and Substrates of Cytochrome P450 2D6 (AID 891). Further: nearly all actives have a fitted effect of over 60% in size. Further: potency means the concentration at half of the fitted maximal effect. A digest of the protocol:
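Human CYP2D6 (5 nM) with 30 uM Luciferin-ME EGE (at Km) in 100 mM KPO4, compound preincubated 10 min, then NADPH regeneration system for 60 min at room temperature. Luciferin read by luminescence; normalized to 1.43 uM quinidine.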

The target in experiment [12] is Cytochrome P450 3A4 (Homo sapiens) (UniProt P08684). As to the kind of experiment: qHTS Assay for Activators of Cytochrome P450 3A4 (AID 885). Further: nearly all actives have a fitted effect of over 65% in size. An outline of the steps:
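Quantitative HTS format: compounds preincubated with 20nM human CYP3A4 and Luciferin-PPXE substrate at KM, reaction started by NADPH regeneration, stopped after 60 min, luciferase luminescence read 20 min later.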

A number with no mark means an inactive call. Inconclusive results are not listed. Calls of active or inactive are those of the source. Unless noted, the call rests on the fitted dose curve; in most records, active means well fitted curve in the direction sought with a large enough effect; inconclusive means small, poorly fitted or top-dose-only effect, or another doubt; inactive means no such curve, though single readings can be large; an effect the other way counts as inactive or inconclusive.

Sequence of Cytochrome P450 2C19 (Homo sapiens) (P33261 whole entry, looked up): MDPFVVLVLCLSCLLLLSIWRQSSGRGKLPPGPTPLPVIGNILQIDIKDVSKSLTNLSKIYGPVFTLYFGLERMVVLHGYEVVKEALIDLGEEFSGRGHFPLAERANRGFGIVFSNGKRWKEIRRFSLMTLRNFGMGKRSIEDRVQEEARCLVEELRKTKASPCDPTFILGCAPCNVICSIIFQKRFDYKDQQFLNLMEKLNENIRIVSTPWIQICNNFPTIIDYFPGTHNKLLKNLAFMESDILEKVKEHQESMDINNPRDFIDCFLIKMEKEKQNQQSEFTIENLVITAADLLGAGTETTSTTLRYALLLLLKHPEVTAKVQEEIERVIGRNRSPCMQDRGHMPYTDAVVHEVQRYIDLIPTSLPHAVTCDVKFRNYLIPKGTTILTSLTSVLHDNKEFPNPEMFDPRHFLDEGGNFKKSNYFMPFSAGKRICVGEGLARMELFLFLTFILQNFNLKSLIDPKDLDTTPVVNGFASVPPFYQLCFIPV
Sequence of Cytochrome P450 3A4 (Homo sapiens) (P08684 whole entry, looked up): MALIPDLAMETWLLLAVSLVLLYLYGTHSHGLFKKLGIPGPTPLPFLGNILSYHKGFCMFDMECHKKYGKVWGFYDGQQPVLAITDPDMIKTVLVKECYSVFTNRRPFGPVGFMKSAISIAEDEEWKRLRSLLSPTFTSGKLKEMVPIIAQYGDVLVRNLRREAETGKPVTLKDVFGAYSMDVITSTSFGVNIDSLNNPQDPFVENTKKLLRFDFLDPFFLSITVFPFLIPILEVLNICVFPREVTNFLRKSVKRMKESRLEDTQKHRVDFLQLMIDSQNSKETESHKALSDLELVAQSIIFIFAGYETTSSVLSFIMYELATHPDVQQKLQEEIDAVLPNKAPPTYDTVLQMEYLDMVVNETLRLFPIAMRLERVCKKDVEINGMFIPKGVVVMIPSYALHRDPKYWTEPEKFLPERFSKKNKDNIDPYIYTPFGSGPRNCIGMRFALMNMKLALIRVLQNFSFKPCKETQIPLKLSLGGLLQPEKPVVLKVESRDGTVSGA
Sequence of Cytochrome P450 2C9 (Homo sapiens) (P11712 whole entry, looked up): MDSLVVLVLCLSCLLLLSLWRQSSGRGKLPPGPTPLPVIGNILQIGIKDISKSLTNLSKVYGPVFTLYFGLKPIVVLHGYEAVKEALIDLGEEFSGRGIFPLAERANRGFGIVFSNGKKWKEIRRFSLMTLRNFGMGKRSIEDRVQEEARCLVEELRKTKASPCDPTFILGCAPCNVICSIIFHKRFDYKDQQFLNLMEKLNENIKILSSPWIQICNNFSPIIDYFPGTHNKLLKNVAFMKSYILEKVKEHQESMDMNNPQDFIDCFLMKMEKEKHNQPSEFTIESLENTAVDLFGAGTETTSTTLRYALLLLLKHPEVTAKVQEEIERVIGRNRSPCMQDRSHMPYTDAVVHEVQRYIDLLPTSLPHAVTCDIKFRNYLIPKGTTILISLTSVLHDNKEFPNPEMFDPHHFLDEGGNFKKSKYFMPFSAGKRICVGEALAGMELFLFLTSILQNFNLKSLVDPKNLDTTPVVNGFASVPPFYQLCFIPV
Sequence of Atrial natriuretic peptide receptor 1 (Homo sapiens) (P16066 whole entry, looked up): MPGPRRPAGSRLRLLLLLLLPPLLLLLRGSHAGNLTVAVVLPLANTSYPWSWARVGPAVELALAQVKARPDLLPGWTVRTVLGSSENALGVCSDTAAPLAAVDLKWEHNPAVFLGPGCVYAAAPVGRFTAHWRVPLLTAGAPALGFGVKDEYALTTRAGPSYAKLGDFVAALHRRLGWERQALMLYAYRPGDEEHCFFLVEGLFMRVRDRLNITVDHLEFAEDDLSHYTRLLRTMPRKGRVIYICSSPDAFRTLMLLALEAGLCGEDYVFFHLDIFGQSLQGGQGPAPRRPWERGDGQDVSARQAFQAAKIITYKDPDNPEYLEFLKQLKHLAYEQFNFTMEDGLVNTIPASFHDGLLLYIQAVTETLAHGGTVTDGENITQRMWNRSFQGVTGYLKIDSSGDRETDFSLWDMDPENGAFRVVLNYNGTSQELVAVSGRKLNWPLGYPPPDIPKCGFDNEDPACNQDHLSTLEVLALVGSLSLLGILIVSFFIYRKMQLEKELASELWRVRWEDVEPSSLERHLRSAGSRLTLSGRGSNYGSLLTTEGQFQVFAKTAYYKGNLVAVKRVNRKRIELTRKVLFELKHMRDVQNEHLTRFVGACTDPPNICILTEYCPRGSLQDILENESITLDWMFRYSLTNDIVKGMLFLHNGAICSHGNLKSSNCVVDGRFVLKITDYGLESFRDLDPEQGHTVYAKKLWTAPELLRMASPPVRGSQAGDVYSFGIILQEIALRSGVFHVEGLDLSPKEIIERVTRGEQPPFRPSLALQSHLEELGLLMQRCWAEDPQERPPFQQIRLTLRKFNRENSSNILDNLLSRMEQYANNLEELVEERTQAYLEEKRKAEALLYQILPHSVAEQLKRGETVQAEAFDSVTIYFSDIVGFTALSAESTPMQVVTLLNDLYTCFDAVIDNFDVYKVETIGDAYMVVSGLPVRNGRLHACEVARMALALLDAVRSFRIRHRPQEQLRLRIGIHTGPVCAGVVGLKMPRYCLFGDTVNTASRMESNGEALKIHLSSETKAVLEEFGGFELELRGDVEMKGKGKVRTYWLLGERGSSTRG
Sequence of Cytochrome P450 2D6 (Homo sapiens) (P10635 whole entry, looked up): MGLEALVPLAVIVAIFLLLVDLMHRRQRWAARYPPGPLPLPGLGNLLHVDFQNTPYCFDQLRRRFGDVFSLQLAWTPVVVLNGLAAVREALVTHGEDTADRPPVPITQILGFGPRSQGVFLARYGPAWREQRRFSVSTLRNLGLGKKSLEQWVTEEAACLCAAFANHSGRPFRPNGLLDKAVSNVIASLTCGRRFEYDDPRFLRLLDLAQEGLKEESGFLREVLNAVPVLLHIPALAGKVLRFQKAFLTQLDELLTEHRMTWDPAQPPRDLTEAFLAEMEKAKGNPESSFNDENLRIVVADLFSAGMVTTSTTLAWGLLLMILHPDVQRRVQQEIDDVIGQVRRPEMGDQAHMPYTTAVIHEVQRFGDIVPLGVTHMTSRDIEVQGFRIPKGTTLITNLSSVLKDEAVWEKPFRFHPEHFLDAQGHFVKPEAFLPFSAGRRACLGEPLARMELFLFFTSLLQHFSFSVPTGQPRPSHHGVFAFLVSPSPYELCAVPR

Consider `COc1cc2c(cc1OC)C1OC(c3ccsc3)(C2)Oc2cc(C)oc(=O)c21` (stereo not drawn), for which the Potency result in experiment [1], in experiment [2], in experiment [3], in [4], in experiment [5] and in experiment [6] was “inactive” throughout.

Take `C[C@@H]1CC[C@H]2C(=O)NC[C@@H](O)CN2[C@@H]1c1ccc(Br)cc1`: in experiment [7], the Potency is 2000 nM (active). Further, the activation in [8] is -3.48%. Also, the Potency entry in experiment [1], in experiment [2], in experiment [3], in experiment [4], in [5] and in [6] was “inactive” each time.

In the case of `CCCCCCCC1=CC2=CC(=O)C(C)(O)C(=O)C2=CN1CCCC` (stereo not drawn), the activity change, negative = inhibition in experiment [9] is 13.4% [at 11.4 µM]; in [10], -26.9% [at 11.4 µM]. The Potency in experiment [11] is 3160 nM (active). Moreover, the activity, negative = inhibition in experiment [7] is 80.9% [at 11.4 µM]. For the same compound, the Potency entry in [1], in experiment [2], in experiment [3], in experiment [4], in [5] and in experiment [6] was “inactive” in each case.

With `CC1=CC[C@@H](C)O[C@@]2(C1)C(=O)Nc1cccc(Br)c12`, the Potency result in [1], in experiment [2], in experiment [3], in experiment [4], in [5] and in experiment [6] was “inactive” in each case.

Take `C=CCN1c2ccccc2[C@]23C[C@@H](C(=O)OC)N(C(=O)Nc4ccc(C(F)(F)F)cc4)C2=NC(C(=O)OC)=C(C(=O)OC)[C@H]13`: the Potency result in experiment [1], in experiment [2], in experiment [3], in experiment [4], in experiment [5] and in experiment [6] was “inactive” throughout.

As for `CC#CCN1C(=O)NC(c2ccccc2)C(C(=O)OCC)=C1c1ccccc1` (stereo not drawn), the Potency result in experiment [1], in [2], in experiment [3], in experiment [4], in experiment [5] and in [6] was “inactive” in each case.

For the compound `COC(=O)C(c1ccc(OC)c(OC)c1)C1c2ccccc2C=C(C)N1C(=O)OC` (stereo not drawn), the Potency entry in [1], in experiment [2], in experiment [3], in experiment [5] and in experiment [6] was “inactive” each time.

As to `N#CCCN(CC#Cc1ccccc1)OCc1ccccc1`, the values for the Potency in experiment [9], in experiment [10] and in experiment [7] were 3160 nM (active), 199 nM (active) and 316 nM (active), respectively. The activity change, negative = inhibition in [11] is -16.6% [at 11.4 µM]. Moreover, the Potency result in experiment [1], in [2], in experiment [3], in experiment [4], in experiment [5] and in [6] was “inactive” each time.

In the case of `C[C@@H]1CC[C@H]2C(=O)O[C@H](CN=[N+]=[N-])CN2[C@@H]1c1ccc(Br)cc1`, in [7], the Potency was 398 nM (active). Moreover, in experiment [8], the activation was 9.69%. Besides, the Potency entry in [1], in experiment [2], in [3], in experiment [4] and in experiment [6] was “inactive” each time.

For the compound `COc1ccc(COC(=O)NN=C2C[C@@H](O)[C@@H](O)[C@@H]3[C@H]4C(=O)N(Cc5ccccc5)C(=O)[C@@H]4CC[C@@H]23)cc1`, the Potency result in [1], in experiment [2], in experiment [3], in [5] and in [6] was “inactive” each time.

Take `C[C@H]1Cc2c(COc3ccccc3)nc3c(c2CO1)CN(C(=O)C1CC1)CC3`: the Potency result in [1], in [2], in experiment [3], in [5] and in experiment [6] was “inactive” each time.

Consider `CCN1C(=NCc2ccccc2)N[C@@H](CCc2ccccc2)[C@H](C(=O)OC)[C@H]1C`, for which the Potency entry in experiment [1], in experiment [2], in experiment [3], in experiment [4], in [5] and in experiment [6] was “inactive” each time.

On to `CCCCCC1=CC2=C(C(=O)OC)C(c3ccccc3)NC(=O)N2CC1` (stereo not drawn), for which the Potency entry in experiment [1], in experiment [2], in [3], in [5] and in experiment [6] was “inactive” throughout.

On to `COC(=O)[C@H]1O[C@@H](c2cc(OC)c(C)c(OC)c2OCc2ccccc2)[C@H](C)[C@H]2O[C@@]12C`, for which the Potency entry in experiment [1], in [2], in experiment [3], in experiment [5] and in experiment [6] was “inactive” throughout.

For `COc1ccc2c(c1)c(CC(=O)NCc1ccc3c(c1)OCO3)c(C)n2C(=O)c1ccc(Cl)cc1`, the Potency entry in experiment [1], in [2], in [3], in [5] and in [6] was “inactive” in each case.

Regarding `COc1ccc2c(c1)O[C@H](c1ccc3c(c1)OCO3)[C@@H](OC(=O)Nc1ccc(C)c(Br)c1)C2=O`, the Potency entry in experiment [1], in experiment [2], in experiment [3], in experiment [4], in experiment [5] and in [6] was “inactive” in each case.

With `Cc1ccc(S(=O)(=O)n2c3ccccc3c3nnc(C(=O)c4ccccc4)nc32)cc1`, the activity change, positive = activation in [12] is -61.8% [at 11.4 µM]. For the same compound, the Potency entry in [1], in experiment [2], in experiment [3], in experiment [4], in [5] and in [6] was “inactive” each time.

Turning to `COc1ccc(C(=O)Oc2cc(OC)cc(OC)c2C(C)=O)cc1`, the activity change, negative = inhibition was 19.9% [at 11.4 µM] in experiment [9] and 5.18% [at 11.4 µM] in experiment [11]. For the same compound, the activity, negative = inhibition in [7] was 27.9% [at 11.4 µM]. Also, the Potency result in [1], in [2], in experiment [3], in experiment [4], in [5] and in [6] was “inactive” in each case.

As to `COCn1c2ccccc2c2nnc(C(=O)O)nc21`, the activity change, negative = inhibition was -6.97% [at 11.4 µM] in [9], -11.5% [at 11.4 µM] in experiment [10] and 12.8% [at 11.4 µM] in experiment [11]. Besides, in experiment [7], the activity, negative = inhibition was 65.8% [at 11.4 µM]. Moreover, the Potency entry in experiment [1], in experiment [2], in [3], in experiment [4], in experiment [5] and in [6] was “inactive” in each case.

In the case of `COC(=O)[C@@H]1CC[C@H](C)[C@@H](c2ccc(C)cc2)N1C(=O)c1ccc(C=NOC[C@@H](O)[C@H]2O[C@@H]3OC(C)(C)O[C@H]3[C@@H]2O)cc1`, the Potency entry in experiment [1], in experiment [2], in experiment [5] and in experiment [6] was “inactive” throughout. In addition, the Potency in experiment [3] was 1200 nM (active).

With `C[C@@H]1CC[C@H]2C(=O)N3[C@@H](CC[C@@H](C)[C@@H]3c3ccc(-c4ccco4)cc3)C(=O)N2[C@@H]1c1ccc(-c2ccco2)cc1`, the Potency result in experiment [1], in experiment [2], in experiment [3], in experiment [4], in experiment [5] and in experiment [6] was “inactive” throughout.
